Vif-APOBEC3G blk: Vif-A3G binding inhibition. Q9HC16. HeLa A3G-eYFP + Vif (tagged APOBEC3G with the HIV-1 protein that degrades it), YFP fluorescence, overnight. Potency, µM (highest dose often 46.1 µM), inactives show top-dose activity, negative = active, hits mostly inhibitors. 410,000 compounds, 0.076% hits. AID 602310; further: on the % scale 0 is the no-effect control and ±100 the full control effect; nearly all actives have a fitted effect of over 60% in size
Target sequence (Q9HC16 whole entry, looked up): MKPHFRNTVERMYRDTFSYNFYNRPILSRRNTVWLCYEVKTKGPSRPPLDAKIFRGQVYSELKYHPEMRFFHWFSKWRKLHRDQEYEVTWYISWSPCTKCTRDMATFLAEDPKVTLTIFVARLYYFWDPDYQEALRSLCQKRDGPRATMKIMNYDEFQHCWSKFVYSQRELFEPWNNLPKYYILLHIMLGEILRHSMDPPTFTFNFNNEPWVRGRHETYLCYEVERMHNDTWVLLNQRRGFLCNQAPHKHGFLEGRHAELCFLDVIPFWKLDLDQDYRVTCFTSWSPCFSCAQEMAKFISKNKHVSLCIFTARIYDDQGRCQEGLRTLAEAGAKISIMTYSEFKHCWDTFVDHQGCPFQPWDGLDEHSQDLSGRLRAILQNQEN
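HeLa cells stably expressing Vif and C-terminally eYFP-tagged A3G, seeded overnight at 37 deg C, then exposed to compound by pintool overnight at 37 deg C. Rise in yellow fluorescence (Ex 488/Em 500-530, Acumen) marks blocked Vif-driven A3G degradation.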
Epigenetic derep: derepresses silenced GFP reporter in murine cells. murine LDR cells, GFP reporter derepression, 30 h. Potency, µM (highest dose often 53.9 µM), for inactives: at the top dose GFP activation, actives largely listed as activators. 280,000 compounds, 0.2% hits. AID 1865; further: % of control where 0% means no effect; nearly all actives have a fitted effect of over 60% in size
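Murine LDR cells carrying a silenced, genomically integrated CMV-driven GFP reporter were exposed to compound for 30 hours at 37 C. After PBS washes, GFP-positive cells (20–120 um objects) were counted by laser-scanning microplate cytometry.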
Vif-APOBEC3F blk: Vif-A3F binding inhibition. HeLa A3F-eYFP + Vif (tagged APOBEC3F with the HIV-1 protein that degrades it), YFP fluorescence increase. Potency, µM (series often up to 46.1 µM), for inactives: at the top dose activity, negative = active. 390,000 compounds, 0.2% hits. AID 602313; further: % of control where 0% means no effect; nearly all actives have a fitted effect of over 65% in size
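Fluorescence increase (Ex 488/Em 500-530) after overnight compound treatment at 37 deg C flags inhibition of Vif-driven A3F-eYFP loss in stable HeLa A3F-eYFP/Vif cells seeded overnight beforehand.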
* = called active by the depositor. Rows were chosen to be rich in hits. Some 0.34% of all compounds tested hit in one or more screens of this group. The call rests on the fitted dose curve; in most records, active means well fitted curve in the direction sought with a large enough effect; inconclusive means small, poorly fitted or top-dose-only effect, or another doubt; inactive means no such curve, though single readings can be large; an effect the other way counts as inactive or inconclusive. Potency means the concentration at half of the fitted maximal effect.

Cc1nc(NCc2ccco2)[nH]c(=O)c1CCC(C)C was read as Vif-APOBEC3G blk -1.8%, Epigenetic derep -0.8% and Vif-APOBEC3F blk -6.1%.
For CCCN1CCc2c(sc(NC(=O)c3ccc(S(=O)(=O)N(C)c4ccccc4)cc3)c2C(N)=O)C1 the results were Vif-APOBEC3G blk inconclusive and Vif-APOBEC3F blk 6.31µM*.
For Cc1c(Cl)cccc1NC(=O)CN1C(=O)CSc2ncccc21 the results were Epigenetic derep 0.0%.
`Cc1cc(C)c(NC(=O)c2c(C)oc3c2C2=NCCN2C=N3)c(C)c1` gave Vif-APOBEC3G blk 1.3%, Epigenetic derep 0.0% and Vif-APOBEC3F blk -1.0%.
For O=c1c2ccccc2nc(/C=C/c2ccccc2)n1CCCO the results were Vif-APOBEC3G blk -12.5% and Vif-APOBEC3F blk -0.4%.
For O=C(CN1C(=O)CSc2ncccc21)Nc1cccc(Cl)c1 the results were Vif-APOBEC3G blk inconclusive and Vif-APOBEC3F blk 10µM*.
`COc1cccc(C(=O)Oc2c(CN3CCOCC3)cc(Cl)c3cccnc23)c1` gave Vif-APOBEC3G blk -7.5%, Epigenetic derep 4.47µM* and Vif-APOBEC3F blk -4.2%.
For CCOC(=O)CC1C(=O)NCCN1C(=O)c1cc2c(=O)n3cccc(C)c3nc2s1 (stereo not given) the results were Vif-APOBEC3G blk 1.7%, Epigenetic derep -2.4% and Vif-APOBEC3F blk 6.8%.
CN(C)c1ccc(/C=C/c2nc3ccccc3c(=O)[nH]2)cc1 was read as Vif-APOBEC3G blk -4.3% and Vif-APOBEC3F blk 10µM*.
For N#CC(=Cc1ccccn1)c1nc(-c2ccc(Cl)cc2)cs1 the results were Vif-APOBEC3G blk 5.62µM* and Vif-APOBEC3F blk inconclusive.
For O=c1[nH]c(/C=C/c2ccc(Br)cc2)nc2ccccc12 the results were Vif-APOBEC3G blk 0.3% and Vif-APOBEC3F blk 4.2%.
`CCN1CCc2c(sc(NC(=O)c3ccc(S(=O)(=O)N4CCCC4)cc3)c2C(=O)NC)C1` gave Vif-APOBEC3G blk -20.8% and Vif-APOBEC3F blk inconclusive.
`CN(C)c1ccc(/C=C/c2nc3ccccc3c(=O)n2CCO)cc1` gave Vif-APOBEC3G blk 11.2µM* and Vif-APOBEC3F blk 12.6µM*.
For COCCN1C(=O)/C(=C/c2ccc(N3CCCC3)cc2)SC1=S the results were Vif-APOBEC3G blk inconclusive, Epigenetic derep 3.55µM* and Vif-APOBEC3F blk inconclusive.
For CN(C)c1ccc(/C=C/c2cnnc3ccccc23)cc1 the results were Vif-APOBEC3G blk 8.91µM*.
For CCOc1ccc(C(=O)Nc2ccc3oc(-c4cccc5ccccc45)nc3c2)cc1 the results were Vif-APOBEC3G blk 0.0%, Epigenetic derep 0.8% and Vif-APOBEC3F blk -7.3%.
`Fc1ccccc1N1CCN(c2c3c(nc4nncn24)CCC3)CC1` gave Vif-APOBEC3G blk -0.1%, Epigenetic derep -3.4% and Vif-APOBEC3F blk 1.3%.
For COc1cc2c(NC3CCN(C)CC3)nc(N3CCCN(C)CC3)nc2cc1OCCCN1CCCCC1 the results were Vif-APOBEC3G blk -1.9%.
For Cc1cc(/C=C2\SC(=S)N(C)C2=O)c(C)n1-c1ccc(O)cc1 the results were Vif-APOBEC3G blk inconclusive, Epigenetic derep inconclusive and Vif-APOBEC3F blk 25.1µM*.
CNC(=O)c1c(NC(=O)c2ccc(S(=O)(=O)N3CCCCC3)cc2)sc2c1CCN(C(C)C)C2 was read as Vif-APOBEC3G blk -24.3% and Vif-APOBEC3F blk inconclusive.
`CCOc1ccc(/C=C/c2nc(C#N)c(N3CCN(CC)CC3)o2)cc1` gave Vif-APOBEC3G blk -2.3%, Epigenetic derep -1.0% and Vif-APOBEC3F blk -3.1%.
`Cc1cccc(NC(=O)c2oc3ccc(S(=O)(=O)N4CCC5(CC4)OCCO5)cc3c2C)c1C` gave Vif-APOBEC3G blk -21.7%, Epigenetic derep 3.8% and Vif-APOBEC3F blk 7.5%.
`CCOC(=O)c1ccc(-c2ccc(/C=C(\C#N)C(=O)Nc3ccc(C)cc3OC)o2)cc1` gave Vif-APOBEC3G blk -5.9%, Epigenetic derep 7.1% and Vif-APOBEC3F blk -23.9%.
`CN(C)c1ccc(/C=C(\C#N)c2nc3ccccc3c(=O)[nH]2)cc1` gave Vif-APOBEC3G blk inconclusive, Epigenetic derep 6.31µM* and Vif-APOBEC3F blk 5.01µM*.
Screening CCN(CC)CCCOc1cc2nc(N3CCCN(C)CC3)nc(NC3CCN(C)CC3)c2cc1OC returned Vif-APOBEC3G blk 2.5%.
COc1ccc2c(c1)C=C/C2=C\c1ccc(N(C)C)cc1 was read as Vif-APOBEC3G blk -0.9%.
CNC(=O)c1[nH]nc2c1CCc1ccccc1-2 was read as Vif-APOBEC3G blk 0.1% and Vif-APOBEC3F blk inconclusive.
